Screen size: about 47,000 compounds; about 140 (0.3%) were called active. Cut-off read from the data, not from the text of the source: active = inhibition above about 30%; inactive = the rest. Only a selection was taken, and actives are over-represented in it overall.
target: Ubiquitin carboxyl-terminal hydrolase 7 (Homo sapiens) (UniProt Q93009); test: inhibitors of human USP7 deubiquitinase (AID 1645854); conditions: purified USP7, Ub-rhodamine cleavage fluorescence; at 20 µM; stronger effect = higher value
Sequence (Q93009 whole entry, looked up): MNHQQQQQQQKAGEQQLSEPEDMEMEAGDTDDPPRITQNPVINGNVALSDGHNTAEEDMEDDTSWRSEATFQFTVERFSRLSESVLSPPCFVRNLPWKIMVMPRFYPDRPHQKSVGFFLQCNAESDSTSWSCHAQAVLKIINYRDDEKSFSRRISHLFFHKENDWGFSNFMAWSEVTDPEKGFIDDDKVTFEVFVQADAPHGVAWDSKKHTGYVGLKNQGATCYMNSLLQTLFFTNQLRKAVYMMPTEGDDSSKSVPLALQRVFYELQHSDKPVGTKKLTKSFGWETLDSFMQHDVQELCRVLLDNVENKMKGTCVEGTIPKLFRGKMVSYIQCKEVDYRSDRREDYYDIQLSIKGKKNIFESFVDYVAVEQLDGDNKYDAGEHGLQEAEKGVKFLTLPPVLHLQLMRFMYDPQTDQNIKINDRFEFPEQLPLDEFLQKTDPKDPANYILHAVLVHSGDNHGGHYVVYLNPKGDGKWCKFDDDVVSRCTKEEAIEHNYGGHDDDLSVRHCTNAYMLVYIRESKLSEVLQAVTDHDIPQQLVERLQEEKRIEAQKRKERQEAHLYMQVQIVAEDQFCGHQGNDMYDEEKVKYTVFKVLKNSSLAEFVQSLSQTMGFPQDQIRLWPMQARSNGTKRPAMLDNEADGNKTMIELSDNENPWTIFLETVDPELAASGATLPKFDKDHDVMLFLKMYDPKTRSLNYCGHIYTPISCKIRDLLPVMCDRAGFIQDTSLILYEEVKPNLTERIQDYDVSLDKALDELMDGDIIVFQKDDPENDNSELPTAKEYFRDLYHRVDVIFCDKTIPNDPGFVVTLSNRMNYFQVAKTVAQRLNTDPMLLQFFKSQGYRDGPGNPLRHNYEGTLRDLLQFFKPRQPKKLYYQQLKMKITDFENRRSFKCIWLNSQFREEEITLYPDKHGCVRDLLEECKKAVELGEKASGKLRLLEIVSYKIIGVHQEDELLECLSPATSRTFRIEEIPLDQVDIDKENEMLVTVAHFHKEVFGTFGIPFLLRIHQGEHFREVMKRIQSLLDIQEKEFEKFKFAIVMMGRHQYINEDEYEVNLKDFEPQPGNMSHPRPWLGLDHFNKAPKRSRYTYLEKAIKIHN

| SMILES | inhibition |
| --- | --- |
| COc1ccc(CC(=O)N2CCC3(CC2)OC(C(=O)NCC(C)C)Cn2ccnc23)cc1 (stereo unspecified) | -0.841% (inactive) |
| Cn1ccc(-c2cc(C(=O)NCCc3ccccn3)c3ccccn23)n1 | 0.582% (inactive) |
| CC1(C)Cc2c(c(-c3ccco3)nc3sc4c(SCCCc5ccccc5)ncnc4c23)CO1 | 56.7% (active) |
| CN(C)CCNC(=O)c1ccc2c(c1)nc1n2CCN(C2CCCCC2)C1=O | -3.11% (inactive) |
| Cc1cccc(N2CCN(C(=O)c3nc4cccnc4n(C)c3=O)CC2)c1C | -13.2% (inactive) |
| CCCN1CCN(Cc2nc3nc(C)cc(N4CCCC4)n3n2)CC1 | 0.57% (inactive) |
| O=C(COc1cccc2ccc(N3CCC(Cc4ccccc4)CC3)nc12)Nc1cccc(F)c1 | 5.1% (inactive) |
| Cc1c(S(=O)(=O)Nc2ccccc2F)cc(C(=O)N2CCCCC2)n1C | 5.73% (inactive) |
| O=C(Cc1ccccc1)N1CCN(c2cc(C(F)(F)F)nc3ccccc23)CC1 | 6.33% (inactive) |
| O=C(Nc1ccc(F)cc1)c1ccc(CN2CCOCC2)cc1 | 3.54% (inactive) |
| CN1CCN(c2ccc(CNS(=O)(=O)c3cccc(F)c3)cc2)CC1 | 3.64% (inactive) |
| CCN1CCN(Cc2nc3nc(C)cc(N4CCCC4)n3n2)CC1 | 0.109% (inactive) |
| O=C(CC1(O)C(=O)N(CCc2ccccc2)c2ccc(Cl)cc21)c1ccc2c(c1)OCCO2 (stereo unspecified) | 5.91% (inactive) |
| Cc1nc2ccccc2c(=O)n1-c1ccc(F)c(NC(=O)c2ccccc2[N+](=O)[O-])c1 | 3.02% (inactive) |
| Cc1ccc(NS(=O)(=O)c2cc(-c3[nH]ncc3C(=O)N3CCCC3)oc2C)cc1F | -40.8% (inactive) |
| CCCN(C(=O)c1cccc2c1SCCC2=O)c1ccc(F)cc1 | -4.01% (inactive) |
| Cc1cccc(C(C)C)c1NC(=O)c1ccc(OCc2ccccc2)cc1 | 0.214% (inactive) |
| CC(=O)N1CCC(NC2(Cc3cc(C(C)(C)C)on3)COC2)CC1 | 0.342% (inactive) |
| O=C(Nc1ccc2c(c1)CCC2)N1CC2CN(S(=O)(=O)c3ccccc3)CC(C1)O2 | -2.8% (inactive) |

| SMILES | inhibition |
| --- | --- |
| CC(C)[C@H](Cn1nnc2ccccc21)NC(=O)c1ccc2c(c1)CCN2S(C)(=O)=O | -1.02% (inactive) |
| COc1cccc(-n2nnc(-c3nnc(-c4ccccc4)o3)c2C)c1 | -29.9% (inactive) |
| COc1c2c(cc3c1C(c1nnnn1-c1ccc(C)cc1C)N(C)CC3)OCO2 (stereo unspecified) | 10.7% (inactive) |
| CC12CCN(CCC(F)(F)F)CCN1C(=O)N(Cc1ccccn1)C2=O (stereo unspecified) | -2.02% (inactive) |
| Cc1ccccc1COC(=O)C1CCN(C2=NS(=O)(=O)c3ccccc32)CC1 | -0.994% (inactive) |
| COc1cc(C(=O)N[C@@H]2C(=O)Nc3c(c(C)nn3C)[C@H]2c2cccc(Cl)c2)cc(OC)c1OC | -9.37% (inactive) |
| COCCN1C(=O)Cc2c(C)nc(C3(C)CCCN(c4ccnc(C)n4)C3)nc21 (stereo unspecified) | -0.762% (inactive) |
| COc1ccc(Cl)cc1NC(=O)C1CC(=O)NC(Nc2ccccc2)=N1 (stereo unspecified) | -1.4% (inactive) |
| Cc1ccc(-c2nc(Cn3nnc(C(=O)O)c3C)c(C)o2)cc1 | 1.5% (inactive) |
| COc1ccc(-c2nnc(SCC(=O)c3cc(C)ccc3C)o2)cc1OC | 9.96% (inactive) |
| Cc1nc(C2CCCN2C(=O)c2cccc3ncccc23)ncc1C(=O)N1CCOCC1 (stereo unspecified) | 1.41% (inactive) |
| Cc1ccc(C)c(N(C)C(=O)c2cccc3c2SCCC3=O)c1 | -2.51% (inactive) |
| Cc1ccc(-c2cc(=O)oc(-c3ccc(Br)cc3)n2)cc1 | 4.33% (inactive) |
| CC(=O)N1CCCn2c(nc(CNC(=O)c3cnn(C)c3)cc2=O)C1 | 6.8% (inactive) |
| Cc1cnc(C2COCCN2C(=O)c2c(C(C)C)noc2C)[nH]1 (stereo unspecified) | 4.99% (inactive) |
| O=C1CC(CNS(=O)(=O)c2cccc(Cl)c2)CN1c1ccccc1 (stereo unspecified) | -3.38% (inactive) |
| CN(Cc1ccccn1)C(=O)c1cc(-c2ccn(C)n2)n2ccccc12 | -10.8% (inactive) |
| COc1cc2c(cc1OC)-c1cc(NCc3ccccc3)nc(=O)n1CC2 | -10.1% (inactive) |
| Cc1ccc(C(=O)N2CC(=O)N(Cc3ccc(Cl)cc3)CC(O)C2)cc1 (stereo unspecified) | -42.1% (inactive) |

| SMILES | inhibition |
| --- | --- |
| CC(=O)NC(Cc1ccccc1F)C(=O)NC1CCN(C(=O)C2CC2)CC1 (stereo unspecified) | 1.1% (inactive) |
| COCCNc1nn2c(-c3ccc4ccccc4c3)cnc2s1 | 1.48% (inactive) |
| O=C(Nc1nc(-c2ccc3c(c2)CCN3C(=O)c2ccccc2F)cs1)c1cccnc1 | 26.5% (inactive) |
| C/C=C(\C)C(=O)C(C)C1=CC(=O)C2=C(O[C@]3(C)CC[C@@H]4O[C@H](C(C)(C)O)CC[C@@]4(C)[C@@H]3C2)C1=O (stereo partly specified) | -44.6% (inactive) |
| CN(C)CCNC(=O)c1ccc2ccc(N(C)CC3CC3)n2c1 | -3.23% (inactive) |
| Cc1c(-c2nn3c(-c4ccco4)nnc3s2)cccc1[N+](=O)[O-] | 35% (active) |
| Cc1cccc(S(=O)(=O)N(CC(=O)N(C)Cc2ccccc2)Cc2ccccc2)c1 | -0.03% (inactive) |
| COC(=O)c1ccccc1NC(=O)c1nc(-c2ccccc2)oc1C | -0.0638% (inactive) |
| CSc1ncnc2c1sc1nc(-c3ccccc3)c3c(c12)CC(C)(C)OC3 | 4.67% (inactive) |
| Cc1ccccc1Nc1nccc(C2CCCN(C(=O)C3(c4ccccc4)CC3)C2)n1 (stereo unspecified) | -0.199% (inactive) |
| O=C(CN1CCCCC1)N[C@@H]1C[C@H]2Oc3ccccc3N[C@H]2[C@@H]1O | 3.93% (inactive) |
| COc1cc(C)c(CN2CCC3(CC2)OCCc2cnc(C)nc23)cc1C | -2.12% (inactive) |
| Cc1nnc(C(=O)Nc2ccc(C(=O)NCc3ccccc3C)cc2)s1 | 6.22% (inactive) |
| Cn1nc(C(=O)N2CCOCC2)c2c1CN(Cc1cccnc1)CC2 | -1.02% (inactive) |
| COc1ccc(OC)c(-c2cc(C(=O)N3C[C@@H]4C[C@@]5(C)[C@H](CCC[C@@H]35)N4)[nH]n2)c1 | 1.2% (inactive) |
| C[C@H](NC(=O)[C@@H]1Cc2c([nH]c3ccccc23)C2c3ccccc3C(=O)N21)C(=O)NC1CC1 (stereo partly specified) | -18.8% (inactive) |
| Cc1cccc(NC(=O)Cc2nc(C)c(C(=O)NC3CC3)s2)c1C | -0.0337% (inactive) |
| Cc1nn(CC(=O)c2cc(C)n(-c3ccc4c(c3)OCO4)c2C)c(C)c1[N+](=O)[O-] | -2.39% (inactive) |
